Each structure is given as a SMILES string.

One assay concerns T1, PIK4CB.
T1 construct: gene PI4KB

Another assay deals with T2, PKAC-beta.
T2 construct: gene PRKACB
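Also: kd values determined as follow-up on hits from a single-replicate KINOMEscan panel screen.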

Usually Kd stands for the concentration at which binding is half-saturated. Read a low Kd as higher affinity. Take `Cc1c(Cn2c(C)c(C)n3c(=O)cc(N4CCOCC4)nc23)cccc1C(F)(F)F` [GSK2328680]: the dissociation constant Kd in the assay with PIK3CD was 0.62 µM; in the assay on PLK2, more than 10 µM. As for `Fc1ccc(-c2nc3n(c2-c2ccncc2)CCS3)cc1` [GI98581], in the assay on PIK3CG, the Kd was more than 10 µM. Consider `COc1cccc(NC(=O)Nc2ccc(C)c(-c3ccc(C(=O)Nc4ccncc4)cc3)c2)c1` [GSK1398474], for which, in the assay with PIK3CG, the Kd was more than 10 µM. Turning to `NS(=O)(=O)c1cccc(N/C=C2\C(=O)Nc3ccc(S(=O)(=O)Cc4c(Cl)cccc4Cl)cc32)c1` [GSK398099], the Kd in the assay on PIK4CB amounted to 1.2 µM. This lies in the single-digit micromolar range.

Regarding `Cc1c(Cn2c3ccccc3n3c(=O)cc(N4CCOCC4)nc23)cccc1C(F)(F)F` [GSK2306394], the Kd in the assay with PIK4CB and in the assay with PKN1 was more than 10 µM throughout. Turning to `CCc1ccc(-c2ccc3c(c2)-c2n[nH]cc2S(=O)(=O)N3C)cc1`, the dissociation constant (Kd) in the assay with PIKFYVE is more than 10 µM. `CS(=O)(=O)Cc1ccc(Nc2nccc(-c3c(-c4cccc(NC(=O)C5CCCCC5)c4)nn4ncccc34)n2)cc1` [GSK350559]: the Kd in the assay with PIP5K1C is more than 10 µM. Take `CN1c2ccc(-c3ccc(C(N)=O)cc3)cc2-c2[nH]ncc2S1(=O)=O`: in the assay with PIP5K1C, the dissociation constant (Kd) amounted to 6.4 µM.

The molecule `O=C1NC(=O)C(c2ccc(Cl)cc2)=C1Nc1cccc(Cl)c1` [SB-317651] returned a Kd in the assay on PKAC-beta of more than 10 µM. `CC[C@@H]1CO[C@H](C(=O)Nc2ccccc2)CN1c1cc(-c2ccc3c(N)n[nH]c3c2)nc(NC)n1` [GSK2376236] had a Kd in the assay on PKN1 of more than 10 µM. In the assay with PRKCI, `CNC(=O)c1ccc(C)c(-n2c(C)cc(OCc3ccc(F)cc3F)c(Br)c2=O)c1` yielded a Kd of more than 10 µM.

Source of the values: article PMC5540273 (PLoS ONE, 2017).
